Data on seven compounds can be found in PubChem BioAssay AID2283162 (EPA ToxCast).

Molecules are shown by their SMILES. Inconclusive results are not listed. Calls of active or inactive are those of the source. Rule for the calls: active = hit-call score of the fitted dose curve at least 0.9, where 1 is the maximum; inconclusive = response in the unintended direction; inactive = score below 0.9.

human Insulin-like Growth Factor 1 Receptor (IGF1R), IGF1R (gene 3480), sequence (P08069 whole entry, looked up): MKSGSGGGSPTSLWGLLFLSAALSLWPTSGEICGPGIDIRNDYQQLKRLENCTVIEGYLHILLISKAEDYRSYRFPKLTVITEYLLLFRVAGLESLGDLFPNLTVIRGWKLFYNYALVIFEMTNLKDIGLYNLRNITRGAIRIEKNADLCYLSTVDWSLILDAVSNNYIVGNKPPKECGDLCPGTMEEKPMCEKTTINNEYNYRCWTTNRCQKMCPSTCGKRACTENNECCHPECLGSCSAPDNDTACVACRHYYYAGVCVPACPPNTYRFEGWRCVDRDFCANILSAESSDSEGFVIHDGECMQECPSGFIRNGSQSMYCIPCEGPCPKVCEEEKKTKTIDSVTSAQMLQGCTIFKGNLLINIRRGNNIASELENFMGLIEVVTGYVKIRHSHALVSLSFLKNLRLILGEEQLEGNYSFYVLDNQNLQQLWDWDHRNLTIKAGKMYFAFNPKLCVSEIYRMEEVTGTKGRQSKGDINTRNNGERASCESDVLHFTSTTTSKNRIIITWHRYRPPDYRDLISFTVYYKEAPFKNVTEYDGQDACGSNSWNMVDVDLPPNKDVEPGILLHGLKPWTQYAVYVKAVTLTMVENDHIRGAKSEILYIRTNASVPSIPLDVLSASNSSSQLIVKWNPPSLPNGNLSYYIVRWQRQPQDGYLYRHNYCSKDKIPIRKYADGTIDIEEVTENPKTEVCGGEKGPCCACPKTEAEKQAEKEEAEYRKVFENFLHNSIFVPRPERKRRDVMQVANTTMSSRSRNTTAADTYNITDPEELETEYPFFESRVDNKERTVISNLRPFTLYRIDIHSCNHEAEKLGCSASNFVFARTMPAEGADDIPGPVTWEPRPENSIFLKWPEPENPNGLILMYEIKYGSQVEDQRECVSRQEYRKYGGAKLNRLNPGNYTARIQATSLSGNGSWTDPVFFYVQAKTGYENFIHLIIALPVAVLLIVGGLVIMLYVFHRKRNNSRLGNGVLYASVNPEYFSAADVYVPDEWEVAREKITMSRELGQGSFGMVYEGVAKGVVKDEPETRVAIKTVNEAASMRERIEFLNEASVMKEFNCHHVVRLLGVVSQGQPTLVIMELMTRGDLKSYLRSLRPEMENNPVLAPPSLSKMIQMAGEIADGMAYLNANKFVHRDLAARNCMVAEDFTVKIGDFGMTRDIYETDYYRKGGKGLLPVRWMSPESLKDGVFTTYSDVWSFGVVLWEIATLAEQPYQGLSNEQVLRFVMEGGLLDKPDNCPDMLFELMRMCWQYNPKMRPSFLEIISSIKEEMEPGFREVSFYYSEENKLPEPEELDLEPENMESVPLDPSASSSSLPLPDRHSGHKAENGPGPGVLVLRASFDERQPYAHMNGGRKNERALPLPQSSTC

The target in this test is human Insulin-like Growth Factor 1 Receptor (IGF1R), IGF1R (gene 3480) (UniProt P08069). Description: NVS_ENZ_hIGF1R: NovaScreen (NVS) Enzymatic Assay for human Insulin-like Growth Factor 1 Receptor (IGF1R). The procedure:
NVS_ENZ_hIGF1R is a biochemical, single-readout assay that uses extracted gene-proteins in a cell-free assay. Measurements were taken 1 hour after chemical dosing in a 384-well plate.NVS_ENZ_hIGF1R is one of one assay component(s) measured or calculated from the NVS_ENZ_hIGF1R assay. It is designed to make measurements of enzyme activity, a form of enzyme reporter, as detected with fluorescence intensity signals by Fluorescence and electrophoretic mobility shift technology.Data from the assay component NVS_ENZ_hIGF1R was analyzed into 1 assay endpoint. This assay endpoint, NVS_ENZ_hIGF1R, was analyzed in the positive analysis fitting direction relative to DMSO as the negative control and baseline of activity. Using a type of enzyme reporter, loss-of-signal activity can be used to understand changes in the enzymatic activity as they relate to the gene IGF1R. Furthermore, this assay endpoint can be referred to as a primary readout, because this assay has produced multiple assay endpoints where this one serves a enzymatic activity function. To generalize the intended target to other relatable targets, this assay endpoint is annotated to the kinase intended target family, where the subfamily is receptor tyrosine kinase.
Binding assays used specific radioligands (tritiated, iodinated) with non-radioactive competitive displacement ligands in agonist or antagonist protocols (as indicated) and various reference compounds and inhibitors to titrate specific binding to receptors and transporters. Most enzyme assays (CYPs, kinases, phosphatases, proteases, HDACs) used recombinant protein and specific substrates (fluorescence mostly, some colorimetric and radioactive) and inhibitors, followed by a biochemical separation of substrate and product. All assays for the biochemical HTS were initially run in duplicate at a single concentration (10 uM for CYP450 assays and 25 uM for all others). Assay-chemical combinations meeting a pre-defined threshold (e.g., 30% inhibition and other criteria defined below) were then run in singleton concentration-response format with maximum concentration of 20 uM for CYPs and 50 uM for all others. Each assay was run with positive and negative controls, and concurrent controls on every plate. The follow-up (secondary) screen tested active chemical-pairs in concentration series, as well as a few additional assays not tested in the primary screen, some selected negative inactives, and several cases re-run in the concentration series for confirmatory purposes.
For `c1ccc(C(O[C@@H]2CCCN(CCc3ccc4c(c3)OCO4)C2)c2ccccc2)cc1`, the outcome was inactive.

Broadly, the AC50 is the midpoint of the concentration-response curve, whichever way the signal moves. Take `O=C(O)CC(O)(CC(=O)O)C(=O)O`: the half-maximal activity concentration (AC50) is 5.18 µM (active).

On to `CCCCCCCC/C=C\CCCCCCCC(=O)OC[C@@H](O)[C@H]1OC[C@H](O)[C@H]1O`, for which the compound was classed as inactive.

As for `CC(C)c1cccc(C(C)C)c1NC(=O)NS(=O)(=O)c1cc(C(C)(C)O)co1`, the outcome was inactive.

With `CN(C)C(=O)NC1(c2ccccc2)CCN(CCC[C@]2(c3ccc(Cl)c(Cl)c3)CCCN(C(=O)c3ccccc3)C2)CC1`, the result was inactive.

In the case of `CCCCc1ccc2c(n1)[C@@H](c1ccc(OC)cc1C[C@H](C)C(=O)O)[C@H](C(=O)O)[C@H]2c1ccc2c(c1)OCO2`, the result was inactive.

Turning to `COc1cc(C(=O)NC2CCN(C)CC2)ccc1Nc1ncc2c(n1)N(C1CCCC1)CC(F)(F)C(=O)N2C`, the half-maximal activity concentration (AC50) was 23.2 µM (active).
